Bioassay records from PubChem.
IMPase inh: qHTS Assay for Identifying the Cell-Membrane Permeable IMPase Inhibitors; Inositol monophosphatase 1 (Rattus norvegicus), P97697; CHO-M1 cells, IP1 accumulation, HTRF TR-FRET ratio; inhibition (IP1 accumulation), % at 46.1 µM; 120,000 tested, under 10 active; active = well fitted curve in the direction sought with a large enough effect in the signal ratio, not every such curve was filed as active; inconclusive = small, poorly fitted or top-dose-only effect, or a change in a side signal; inactive = no such curve, though single readings can be large or run the other way; the % refers to the signal ratio;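 note: cells stimulated with carbachol in lithium chloride buffer; plate controls were DMSO basal wells for no effect and reference inhibitor wells for full effect; higher means more IMPase inhibition seen as more IP1 and lower FRET ratio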
Target sequence (P97697 whole entry, looked up): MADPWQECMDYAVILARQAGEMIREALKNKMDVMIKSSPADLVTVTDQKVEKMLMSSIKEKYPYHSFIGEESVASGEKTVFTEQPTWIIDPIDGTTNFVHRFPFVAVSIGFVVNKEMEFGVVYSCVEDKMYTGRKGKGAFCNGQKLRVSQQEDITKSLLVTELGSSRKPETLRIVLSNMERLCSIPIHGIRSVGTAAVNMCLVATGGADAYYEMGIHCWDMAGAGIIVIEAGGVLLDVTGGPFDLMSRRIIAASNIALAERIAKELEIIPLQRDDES
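Carbachol-driven Gq signalling in CHO-M1 cells (2000/well) generates IP1. Compounds that block IMPase raise IP1 and so reduce the FRET signal from Eu-anti-IP1 and d2-IP1 after a 10 min room-temperature lysis.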
HPGD inh: qHTS Assay for Inhibitors of HPGD (15-Hydroxyprostaglandin Dehydrogenase) | Potency, µM, for inactives: at the highest dose activity change, negative = inhibition, hits mostly inhibitors | 4.3% of 150,000 active | 15-hydroxyprostaglandin dehydrogenase [NAD(+)] (Homo sapiens), P15428 | purified HPGD, NADH fluorescence kinetic, PGE2 substrate; active = well fitted inhibition curve with a large enough effect, not every such curve was filed as active; inconclusive = small, poorly fitted or top-dose-only effect, or another doubt; inactive = no such curve, though single readings can be large or run the other way; note: potency is the fitted concentration of half-maximal effect
Target sequence (P15428 whole entry, looked up): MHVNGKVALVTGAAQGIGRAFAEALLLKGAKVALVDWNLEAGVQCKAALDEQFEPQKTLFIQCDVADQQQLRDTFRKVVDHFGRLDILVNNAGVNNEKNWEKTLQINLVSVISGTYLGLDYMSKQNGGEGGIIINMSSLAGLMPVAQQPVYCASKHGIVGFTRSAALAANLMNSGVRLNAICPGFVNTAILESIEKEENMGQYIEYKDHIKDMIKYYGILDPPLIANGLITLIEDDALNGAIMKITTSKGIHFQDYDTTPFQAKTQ
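NADH formation kinetics: reaction with 30 uM PGE2 and 1 mM NAD+ (final), 20 nM enzyme, Tris-HCl pH 8 with Tween 20, after 15 min compound preincubation at room temperature. Fluorescence change, last versus first of five reads.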
ALOX12 inhib: qHTS Assay for Inhibitors of 12-hLO (12-human lipoxygenase). Polyunsaturated fatty acid lipoxygenase ALOX12 (Homo sapiens), P18054. purified 12-hLO, xylenol orange hydroperoxide absorbance. Potency, µM (top dose mostly 57.1 µM), without a hit: at the top dose activity change, negative = inhibition, most hits filed as inhibitors. 0.12% of 150,000 active; note: potency is the fitted concentration of half-maximal effect; nearly all actives have a fitted effect of over 55% in size
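Purified human 12hLO (150 nM), preincubated 15 min with compound, then 40 uM arachidonic acid for 30 min, room temperature, Hepes pH 7.0 with 0.01% Triton X-100. Hydroperoxide detected by ferrous iron/xylenol orange; 573/405 nm absorbance ratio gives reaction progress.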
IMPase Li cell: qHTS Assay for Identifying the Cell-Membrane Permeable IMPase Inhibitors: Potentiation with Lithium; CHO-M1 cells, IP1 TR-FRET (IP-One), carbachol + lithium; Potency, µM (titrated, usually from 59.4 µM), without a hit: at the top dose activity, negative = IMPase inhibition, usual class: inhibitors; 0.35% of 210,000 active; AID 1457, 2008;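 note: IP1 builds up when IMPase is blocked and the TR-FRET signal falls; potency is the fitted concentration of half-maximal effect; plate controls were basal vehicle for no effect and high inhibitor control for full effect; nearly all actives have a fitted effect of over 50% in size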
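CHO-M1, 2000 cells/well, 16–30 h culture; cpd + low Li+, 30 min 37C; lysis with d2-IP1/Eu-anti-IP1 Ab, 10 min RT; TR-FRET 665/620 ratio and 620 channel; AC50 via Hill.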
PNC inhibitor: High Content Assay for Compounds that inhibit the Assembly of the Perinucleolar Compartment; activity change (PNC), negative = inhibition, % at 10 µM; 3.1% of 140,000 active; PC3M PTB-GFP, PNC prevalence imaging, 16 h; hits give low values; AID 2417, 2010;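 active = readout at or below -70, meaning at least 70% loss of cells showing the perinucleolar compartment, a nuclear body marking cancer cells; inconclusive = readout between -30 and a set limit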;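 note: plate controls were DMSO wells for no effect and camptothecin positive control wells for full effect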
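Compounds are pinned in duplicate onto adhered PC3M cells stably expressing GFP-tagged PTB and incubated 16 h at 37 C. Cells are then fixed, nuclei stained with Hoechst, and PNC-positive cells counted.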
15-hLO-2 inh: qHTS Assay for Inhibitors of 15-hLO-2 (15-human lipoxygenase 2); 0.56% of 110,000 active; AID 881, 2007; Potency, µM (doses to about 57.1 µM), for inactives: at the highest dose activity change, negative = inhibition, hits mostly inhibitors; purified 15hLO-2, xylenol orange hydroperoxide absorbance; Polyunsaturated fatty acid lipoxygenase ALOX15B (Homo sapiens), O15296; note: potency is the fitted concentration of half-maximal effect; nearly all actives have a fitted effect of over 60% in size
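Screening format was qHTS against 50 nM purified 15hLO-2 in Hepes pH 7.5 with detergent. Activity follows hydroperoxide formation from 45 uM arachidonic acid, measured as 573:405 nm absorbance ratio of the ferric-xylenol orange complex.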
An asterisk follows results filed as active; ? = inconclusive; / = no result shown; ! = not active in a repeat; [ ] = dose if it differs, or a comment. Hits are enriched below; roughly 5.4% of the tested compounds scored in any of these assays. Unless noted, calls come from the whole dose curve; as a rule, active = well fitted curve in the direction sought with a large enough effect; inconclusive = small, poorly fitted or top-dose-only effect, or another doubt; inactive = no such curve, though single readings can be large; an effect the other way counts as inactive or inconclusive. Unless noted, % is set by controls: 0 for no effect and ±100 for the full control effect.

SMILES | IMPase inh | HPGD inh | ALOX12 inhib | IMPase Li cell | PNC inhibitor | 15-hLO-2 inh
CCOC(=O)C(CC)Sc1nc2c(c(=O)[nH]c(=O)n2C)n1CCc1ccccc1 (stereo not given) | 1 | 22µM* | -6% | -10%[38.3 µM] | -6 | -12%
COc1cccc(/C=N/Nc2ncnc3scc(-c4ccccc4)c23)c1O | / | 20µM* | -11% | 6% | -101* | /
O=C(CON1C(=O)c2ccccc2C1=O)c1ccccc1 | / | -5% | 7%[11.4 µM] | 10% | / | -3%[11.4 µM]
O=S(=O)(c1ccc(Nc2ccc(-c3ccc4c(c3)OCCO4)nn2)cc1)N1CCCC1 | 4 | -29% | 4% | -2%[38.3 µM] | 33 | -3%
CCOC(=O)CSc1nnc(CNC(=O)c2ccc(OC)cc2)n1Cc1ccccc1 | 2 | -7% | -3% | 7%[38.3 µM] | 13 | -3%
CCOC(=O)c1nn(-c2cccc(C)c2)c2nc(-c3ccccc3)c(C#N)c(=O)n12 | ? | ? | -12% | 4µM* | -117* | -2%
O=C(Cc1ccc(S(=O)(=O)N2CCCCC2)s1)Nc1ccc(F)c(F)c1 | / | -11% | 0% | 4% | -86* | /
CC(C)N(C(=O)CSc1nnc(NC(=O)C2CCC2)s1)C(C)C | -4 | -11% | 7% | 22%[38.3 µM] | -102* | -6%
COc1cccc(CNC(=O)C2CCC(CNS(=O)(=O)c3ccc(Br)s3)CC2)c1 (stereo not given) | 9 | / | / | / | / | /
CN(CC(=O)O)CC(=O)O | / | 0% | 1%[11.4 µM] | 6% | / | -2%[11.4 µM]
COc1cccc2c1C(=O)c1c(O)c3c(c(O)c1C2=O)C[C@@](O)(C(=O)CO)C[C@@H]3OC1C[C@@H](N)[C@H](O)[C@H](C)O1 (stereo not given in full) | / | -6% | 4%[0.00818 µM] | 17% | / | 73%[0.0915 µM]
C=CCOc1ccc(CN(C)CC(=O)N(CC(C)C)c2c(N)n(CC(C)C)c(=O)[nH]c2=O)cc1 | 2[1.84 µM] | -8% | 2% | 6%[38.3 µM] | -101* | 5%[11.4 µM]
Cn1cccc1CC(=O)N/N=C/C=C/c1ccco1 | / | 16µM* | -4% | 1% | ? | /
CCn1c(=O)c([N+](=O)[O-])c(NCCc2ccc(OC)c(OC)c2)c2ccccc21 | / | 8.9µM* | -5% | 26% | 12 | /
O=C(Nc1nccs1)c1cc(-c2ccco2)nc2ccccc12 | / | -30% | -1% | 2% | -89* | /
Cc1cc(C)cc(NCC(=O)Nc2c(C)cccc2C)c1 | 10 | -22% | 2% | 8% | -90* | 2%
N#C/C(=C\c1ccc(N2CCOCC2)o1)c1nc2ccccc2[nH]1 | ? | -14% | -2% | 42%[38.3 µM] | 37 | -28%
CCC1=C(OC(=O)N(CC)CC)N2C(=O)OC(=NCCOC)[C@]2(C)[C@H]2C1=CC[C@H]1C(=O)N(CC(=O)OC)C(=O)[C@H]12 | / | -15% | 3% | 0% | / | 16%
c1ccc(Nc2cc(-c3ccoc3)ncn2)cc1 | / | / | / | -7% | / | 16%
CCOC(=O)N1CCC(NC(=O)CCN2C(=O)COc3ccccc32)CC1 | 4 | -6% | 10% | 21%[38.3 µM] | -80* | -2%
O=C(Nc1ccc([N+](=O)[O-])cc1)c1ccccc1F | / | / | / | -4% | / | /
O=C(CSc1ccccn1)Nc1ccc(Br)cn1 | 6 | -11% | 2% | 28%[38.3 µM] | -14 | -3%
CCOc1ccc(NC(=O)CSc2nc3ccccc3c(=O)n2CCNC(C)=O)cc1 | -7 | -4% | -6% | 3%[38.3 µM] | -107* | -6%
O=C(c1ccc(CN2CCOCC2)cc1)N1CCC(Cc2ccccc2)CC1 | 3 | -19% | 3% | 5%[38.3 µM] | -29 | 4%
COc1ccc(O)c(/C=N/Nc2nc3ccccc3[nH]2)c1 | / | / | / | 8% | / | /
SMILES | IMPase inh | HPGD inh | ALOX12 inhib | IMPase Li cell | PNC inhibitor | 15-hLO-2 inh
Fc1ccc(N2N=C(c3cccs3)CC2c2ccccc2)cc1 (stereo not given) | / | / | / | 10µM* | / | /
O=C(COc1ccc([N+](=O)[O-])cc1)Nc1cccc2cccnc12 | -8 | / | / | / | / | /
CCCCCCCc1cc2ccccc2c(=O)o1 | / | -10% | / | 21% | / | /
Cc1ccccc1-n1nc(C(=O)c2cccs2)cc(-c2nc3ccccc3[nH]2)c1=N | 0 | -10% | 0% | 9% | -100* | /
O=C(c1ccc(CSc2nc3ccncc3[nH]2)cc1)N1CCCCC1 | / | 0.56µM* | -1% | -2% | 34 | /
O=C(NCc1ccc2c(c1)OCO2)c1cccnc1Cl | / | / | / | -9% | / | /
COc1ccc2[nH]cc(CCNc3cc(-c4c(C)noc4C)ncn3)c2c1 | / | / | / | -4% | / | -9%
CCOC(=O)N/N=C/c1cn(Cc2ccc(Cl)cc2)c2ccccc12 | / | -5% | -1% | -3% | -105* | /
OC[C@@H]1O[C@H](n2cnc3c(/C=C(\O)c4ccccc4)ncnc32)[C@H](O)[C@@H]1O | / | 2% | -3%[11.4 µM] | 14% | / | -15%[11.4 µM]
Cc1ccccc1C(=O)c1c[nH]c(C(=O)NCC2CCCO2)c1 (stereo not given) | -4 | 6.3µM* | -3% | -2%[38.3 µM] | 25 | -6%
COc1ccc2c(C)cc(SCC(=O)Nc3ncc(Cl)cc3Cl)nc2c1 | / | ? | -3% | 13µM* | 9 | /
CC(=O)c1ccc2c(c1)C1C=CCC1C(c1ccncc1)N2 (stereo not given) | 2 | -6% | -16% | 13%[38.3 µM] | -23 | -23%
COC(=O)C(NNc1ccccc1)(NC(=O)c1ccc(F)cc1)C(F)(F)F (stereo not given) | 4 | -14% | -18% | 16%[38.3 µM] | -4 | -19%
CC(Sc1nc(-c2ccccc2)cc(C(F)(F)F)n1)C(=O)Nc1sc2c(c1C(N)=O)CCC2 (stereo not given) | / | 32µM* | 3% | 0% | 3 | /
COC(=O)C(NC(=O)c1ccc(C)cc1)(Nc1cccc(C)n1)C(F)(F)F (stereo not given) | 1 | -13% | -3% | 9% | -100* | /
COc1cc(S(=O)(=O)NCC2CCCO2)ccc1Br (stereo not given) | 5 | -12% | 8% | 25%[38.3 µM] | -112* | -3%
Cc1ccc(CNC(=O)[C@H](C)[C@H]2C[C@]2(C)[C@H](NC(=O)OCc2ccccc2)c2ccccc2)o1 | / | 25µM*! | -5% | 4% | -13 | ?
Cc1cc(C)c2c(N)c(C(=O)N3CCc4ccccc4C3)sc2n1 | / | / | / | 0% | / | /
COc1cc(/C=C2\SC(=Nc3ccccc3)N(CCc3c[nH]c4ccccc34)C2=O)ccc1OC(C)C(=O)O (stereo not given) | / | ? | -2% | 5% | ? | /
